Records with an inconclusive call do not appear. Where a call stands in place of a potency, no number is given. Values without a mark were called inactive. Calls of active or inactive are those of the source. Unless noted, calls follow the shape of the dose curve; as a rule, active = well fitted curve in the direction sought with a large enough effect in the repeat runs; inconclusive = weak or mixed curves; inactive = no such curve, though single readings can be large; an effect the other way counts as inactive or inconclusive.
What was measured:
[1] = qHTS assay to identify small molecule antagonists of the estrogen related receptor (ERR) signaling pathway from Tox21 library - cell viability counter screen (AID 1224834); also: nearly all actives have a fitted effect of over 30% in size
Outline: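 Seeded ERR cells were rested 6 h at 37 C/5% CO2 before compounds, positive and negative controls or DMSO were added. Incubation continued for 17.5 h, and viability was then quantified by CellTiter-Fluor fluorescence.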

[2] = molecular target: Luciferin 4-monooxygenase (Photinus pyralis) (UniProt P08659); assay: qHTS assay to identify small molecule inhibitors of firefly luciferase (AID 1224835); also: nearly all actives have a fitted effect of over 25% in size
Outline: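 Quantitative HTS format; KM concentrations of both substrates. Purified P. pyralis FLuc activity quantified from luminescence images.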

[3] = molecular target: Nuclear receptor subfamily 1 group I member 3 (Homo sapiens) (UniProt Q14994); assay: qHTS assay to identify small molecule antagonists of the constitutive androstane receptor (CAR) signaling pathway (AID 1224838);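 also: HepG2 cells stably expressing hCAR with CYP2B6 luciferase reporter stimulated by CITCO; nearly all actives have a fitted effect of over 40% in size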
Outline: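 Human hepatoma HepG2 cells expressing hCAR and a CYP2B6 promoter (2.2 kb) luciferase construct; compound titration (15 points) with 50 nM CITCO final, 24 h at 37 C/5% CO2; luminescence via ONE-Glo after 30 min at room temperature.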

[4] = qHTS assay to identify small molecule antagonists of the estrogen related receptor signaling pathway with the pleiotropic PPARgamma coactivator (PGC) from Tox21 10K library - cell viability counter screen (AID 1224840; active = well fitted cell-killing curve with a large enough effect in the repeat runs, not every such curve was filed as active; also: nearly all actives have a fitted effect of over 40% in size)
Outline: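 Seeded PGC/ERR cells (2,000/well, 6 h, 37 C/5% CO2) get compound by pin tool; 17.5 h incubation at 37 C; CellTiter-Fluor added, 30 min, fluorescence measured.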

[5] = qHTS assay to identify small molecule antagonists of the estrogen related receptor signaling pathway with the pleiotropic PPARgamma coactivator (PGC) from Tox21 10K library (AID 1224841; call rule not given here; also: actives are mostly falling curves and most rising ones were filed inactive; nearly all actives have a fitted effect of over 50% in size)
Outline: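 Test chemicals dissolved in DMSO were applied to pre-incubated (6 h) PGC/ERR cells at 2,000 cells/well for an 18 h, 37 C treatment; reporter luminescence was then read using One-Glo.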

[6] = qHTS assay to identify small molecule agonists of the estrogen related receptor signaling pathway with the pleiotropic PPARgamma coactivator (PGC) from Tox21 10K library (AID 1224842); also: nearly all actives have a fitted effect of over 15% in size
Outline: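 PGC/ERR reporter cells (NTP line) were seeded 2,000 per well, rested 6 h at 37 C/5% CO2, then pin-dosed with compounds in DMSO for 18 h at 37 C; luciferase read by One-Glo luminescence after 30 min at room temperature.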

[7] = qHTS assay to identify small molecule antagonists of the constitutive androstane receptor (CAR) signaling pathway - cell viability counter screen (AID 1224837); also: nearly all actives have a fitted effect of over 45% in size
Outline: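 To flag cytotoxic false antagonists, HepG2 hCAR/CYP2B6-2.2kb cells were treated 23 hr with 15-concentration compound series and 50 nM CITCO at 37 C/5% CO2; CellTiter-Fluor fluorescence was the measured end point.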

[8] = molecular target: Nuclear receptor subfamily 1 group I member 3 (Homo sapiens) (UniProt Q14994); assay: qHTS assay to identify small molecule agonists of the constitutive androstane receptor (CAR) signaling pathway (AID 1224839); also: nearly all actives have a fitted effect of over 15% in size;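 as to activation: HepG2 cells stably carrying human CAR and a CYP2B6 luciferase reporter; series mostly up to about 92 µM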
Outline: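 HepG2-CYP2B6-hCAR cells, 2500/well, 4 h pre-incubation; compounds 15 conc.; PK11195 0.75 uM final; 24 h, 37 C/5% CO2; ONE-Glo luciferase read.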

[9] = molecular target: Thyrotropin receptor (Homo sapiens) (UniProt P16473); assay: qHTS assay to identify small molecule agonists of the thyroid stimulating hormone receptor (TSHR) signaling pathway (AID 1224843; calls by dose curve; also: nearly all actives have a fitted effect of over 45% in size)
Outline: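 Compounds are titrated over 15 concentrations, in triplicate, onto TSHR-HEK293 cells seeded at 800/well. Plates sit 30 min at room temperature before cAMP-d2 and anti-cAMP cryptate are added; signal is read after a further hour.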

[10] = qHTS assay to identify small molecule agonists of the constitutive androstane receptor (CAR) signaling pathway - cell viability counter screen (AID 1224836); also: nearly all actives have a fitted effect of over 45% in size
Outline: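 HepG2-CYP2B6-hCAR, 2500 cells/well, 4 h pre-incubation; cpd 15 conc + PK11195 0.75 uM final; 23 h, 37 C/5% CO2; CellTiter-Fluor, fluorescence.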
Potency is read from the fitted curve at half-maximal effect.

Nuclear receptor subfamily 1 group I member 3 (Homo sapiens), sequence (Q14994 whole entry, looked up): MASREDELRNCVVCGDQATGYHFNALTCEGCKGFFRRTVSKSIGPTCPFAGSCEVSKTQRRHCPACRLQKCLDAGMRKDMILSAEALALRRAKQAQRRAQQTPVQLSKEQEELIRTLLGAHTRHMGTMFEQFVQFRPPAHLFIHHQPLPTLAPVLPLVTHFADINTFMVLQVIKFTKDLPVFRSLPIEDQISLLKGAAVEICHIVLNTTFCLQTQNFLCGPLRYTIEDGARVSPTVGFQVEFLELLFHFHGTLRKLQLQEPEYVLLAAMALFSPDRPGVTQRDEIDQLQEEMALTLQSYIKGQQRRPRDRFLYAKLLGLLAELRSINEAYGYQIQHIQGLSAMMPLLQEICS
Luciferin 4-monooxygenase (Photinus pyralis), sequence (P08659 whole entry, looked up): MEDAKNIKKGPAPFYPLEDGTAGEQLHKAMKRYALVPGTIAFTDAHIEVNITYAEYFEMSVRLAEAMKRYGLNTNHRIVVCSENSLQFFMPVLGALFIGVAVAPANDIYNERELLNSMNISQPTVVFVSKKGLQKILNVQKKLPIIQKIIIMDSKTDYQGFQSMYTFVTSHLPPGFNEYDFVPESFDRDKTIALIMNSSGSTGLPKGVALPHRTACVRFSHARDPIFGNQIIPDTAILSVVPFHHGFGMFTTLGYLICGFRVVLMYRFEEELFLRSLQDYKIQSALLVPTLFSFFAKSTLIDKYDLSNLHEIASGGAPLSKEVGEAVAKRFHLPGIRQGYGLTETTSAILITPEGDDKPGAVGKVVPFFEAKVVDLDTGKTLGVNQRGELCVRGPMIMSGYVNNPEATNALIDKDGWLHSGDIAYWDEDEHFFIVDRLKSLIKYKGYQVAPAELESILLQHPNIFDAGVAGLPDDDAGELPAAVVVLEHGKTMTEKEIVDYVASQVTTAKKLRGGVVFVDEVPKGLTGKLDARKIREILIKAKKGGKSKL
Thyrotropin receptor (Homo sapiens), sequence (P16473 whole entry, looked up): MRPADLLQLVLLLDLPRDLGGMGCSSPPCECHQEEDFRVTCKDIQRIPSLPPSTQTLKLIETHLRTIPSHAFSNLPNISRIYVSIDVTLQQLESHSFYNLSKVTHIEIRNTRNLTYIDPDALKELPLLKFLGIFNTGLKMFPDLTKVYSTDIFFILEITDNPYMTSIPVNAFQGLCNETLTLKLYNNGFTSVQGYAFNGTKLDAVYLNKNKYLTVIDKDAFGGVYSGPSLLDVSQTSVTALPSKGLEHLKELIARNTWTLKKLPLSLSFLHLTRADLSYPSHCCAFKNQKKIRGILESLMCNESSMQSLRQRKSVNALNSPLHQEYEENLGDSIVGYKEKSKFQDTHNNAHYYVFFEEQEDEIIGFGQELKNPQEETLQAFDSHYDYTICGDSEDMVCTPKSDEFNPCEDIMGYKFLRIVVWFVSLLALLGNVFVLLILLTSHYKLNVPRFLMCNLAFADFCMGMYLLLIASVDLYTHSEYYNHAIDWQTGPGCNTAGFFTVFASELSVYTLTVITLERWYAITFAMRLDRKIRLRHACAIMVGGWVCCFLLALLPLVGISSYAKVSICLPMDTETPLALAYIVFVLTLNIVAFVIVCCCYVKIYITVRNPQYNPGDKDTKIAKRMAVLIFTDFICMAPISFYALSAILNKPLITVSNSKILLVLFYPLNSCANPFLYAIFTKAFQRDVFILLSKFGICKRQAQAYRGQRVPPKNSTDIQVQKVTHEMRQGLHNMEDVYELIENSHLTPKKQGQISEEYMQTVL

SMILES	Potency [1]	Potency [2]	Potency [3]	Potency [4]	Potency [5]	Potency [6]	Potency [7]	Potency [8]	Potency [9]	activation [8]	activation [9]	Potency [10]
C[C@@H](CN(C)C)CN1c2ccccc2Sc2ccccc21	26.6 µM (active)	inactive	inactive	inactive	inactive	inactive						
Cc1cc(C)c(N)cc1C	inactive	inactive	inactive	inactive			inactive	inactive	inactive			
CCOC(C)=O	inactive	inactive	inactive	inactive			inactive	inactive	inactive			
C=C(C)CCCC(C)CCO (stereo not given)	inactive	inactive		inactive			inactive		inactive			
O=c1cc(-c2ccccc2)oc2ccc3ccccc3c12	inactive	0.0356 µM (active)	inactive	inactive	inactive	0.243 µM (active)	inactive	4.86 µM (active)				
CCCCCC#CC(=O)OC	inactive	inactive	inactive	inactive	inactive	inactive	inactive	inactive	inactive			
CC(C)c1nc(CN(C)C(=O)N[C@H](C(=O)N[C@@H](Cc2ccccc2)C[C@H](O)[C@H](Cc2ccccc2)NC(=O)OCc2cncs2)C(C)C)cs1	13.3 µM (active)	inactive	inactive		23.7 µM (active)	inactive		inactive	inactive			
CCC=CC#N	inactive	inactive	inactive	inactive			inactive	inactive	inactive			
O=C(O)CCCCCCCCCCCBr	inactive	56.6 µM (active)	inactive	inactive		inactive	inactive	inactive				
O=c1cc(-c2ccccc2)oc2cc(O)cc(O)c12	30.6 µM (active)	2.52 µM (active)	inactive					30.6 µM (active)				
COc1cc(C(=O)NC2CCN(C)CC2)ccc1Nc1ncc2c(n1)N(C1CCCC1)CC(F)(F)C(=O)N2C	31.5 µM (active)	inactive	8.88 µM (active)	35.3 µM (active)	inactive	2.5 µM (active)		inactive	inactive			
CO[C@]1(NC(=O)CSC(F)F)C(=O)N2C(C(=O)O)=C(CSc3nnnn3CCO)CO[C@H]21	inactive	inactive		inactive			inactive		inactive			
CN1CCCC(n2nc(Cc3ccc(Cl)cc3)c3ccccc3c2=O)CC1 (stereo not given)	29.8 µM (active)	inactive		inactive	inactive	inactive	16.8 µM (active)	inactive	inactive			
CN1C(=O)OC(C)(C)C1=O	inactive	inactive	inactive	inactive	inactive	inactive	inactive	inactive				
CC1=C(Br)C(=O)C(Br)=C/C1=C(/c1ccccc1S(=O)(=O)O)c1cc(Br)c(O)c(Br)c1C	18.6 µM (active)	19.2 µM (active)	18.6 µM (active)	18.6 µM (active)		inactive	33 µM (active)	inactive				
CC1(CN2CCC(n3c(=O)[nH]c4ccccc43)CC2)OCc2ccccc2-n2cccc21 (stereo not given)	23.7 µM (active)	inactive	inactive					inactive				
CC(CC1c2ccccc2CCc2ccccc21)CN(C)C (stereo not given)	33.5 µM (active)	inactive		inactive			29.8 µM (active)					
Cc1cc(O)ccc1O	61.8 µM (active)	inactive	inactive	61.8 µM (active)		inactive	inactive					
CC=C(Cl)Cl	inactive	inactive	inactive	inactive			inactive	inactive	inactive			
N#[N+]c1ccc2c(S(=O)(=O)[O-])cccc2c1O	inactive	44.8 µM (active)	inactive	inactive	inactive	inactive	inactive	inactive	inactive			
Cc1cccc(O)c1N	27.6 µM (active)	inactive		inactive	inactive	inactive		inactive	inactive			
Cc1cc(C)cc(N)c1	inactive	inactive	inactive	inactive			inactive	inactive	inactive			
C=C1c2cccc(O)c2C(O)=C2C(=O)[C@]3(O)C(O)=C(C(N)=O)C(=O)[C@@H](N(C)C)[C@@H]3[C@@H](O)[C@H]12	inactive	inactive	inactive	inactive		inactive	inactive	inactive				
Cc1ccco1	inactive	inactive	inactive	inactive			inactive	inactive	inactive			
OCCOCC#CCOCCO	inactive	inactive	inactive	inactive			inactive	inactive	inactive			
Cc1c(C)c2c(c(C)c1OC(=O)CCC(=O)OCCO)CC[C@@](C)(CCC[C@H](C)CCC[C@H](C)CCCC(C)C)O2	inactive	inactive	inactive		21.1 µM (active)	inactive		inactive	inactive			
CN1C[C@H](C(=O)N[C@]2(C)O[C@@]3(O)[C@@H]4CCCN4C(=O)[C@H](Cc4ccccc4)N3C2=O)C[C@@H]2c3cccc4[nH]cc(c34)C[C@H]21	26.6 µM (active)	inactive	inactive		inactive	inactive		inactive	inactive			

SMILES	Potency [1]	Potency [2]	Potency [3]	Potency [4]	Potency [5]	Potency [6]	Potency [7]	Potency [8]	Potency [9]	activation [8]	activation [9]	Potency [10]
CCn1cc(C(=O)O)c(=O)c2cc(F)c(N3CCNCC3)cc21	inactive	inactive		inactive			inactive		inactive			
O=C1C(=O)c2ccccc2C(O)=C1C1CCC(c2ccc(Cl)cc2)CC1 (stereo not given)	inactive	inactive		inactive		inactive						
CCCCCCCCCCCCCCN(CCO)CCO	61.1 µM (active)	inactive	48.6 µM (active)	54.5 µM (active)		inactive	61.1 µM (active)	inactive				
O=C(/C=C/c1ccc(O)c(O)c1)O[C@@H]1C[C@@](OC(=O)/C=C/c2ccc(O)c(O)c2)(C(=O)O)C[C@@H](O)[C@@H]1O	inactive	inactive		inactive			inactive		inactive			
CCC(C)COC(=O)CC(C)C (stereo not given)	inactive	inactive	inactive	inactive			inactive	inactive	inactive			
CCOC(=O)c1ccc(O)c(O)c1	inactive	inactive	inactive	inactive			inactive		inactive			
CC(=O)Nc1ccc(C)cc1C	inactive	inactive	inactive	inactive		inactive	inactive	inactive	inactive			
O=C(CCCN1CC=C(n2c(=O)[nH]c3ccccc32)CC1)c1ccc(F)cc1	33.5 µM (active)	inactive	inactive	inactive				inactive	inactive			
O[C@@H]1CO[C@H]2[C@@H]1OC[C@@H]2O	inactive	inactive		inactive			inactive		inactive			
CN1C(=O)c2ccccc2C1=O	inactive	inactive	inactive	inactive	inactive	inactive	inactive	inactive	inactive			
CC(=O)NC1(c2cccc(F)c2)CCN(CC[C@@]2(c3ccc(Cl)c(Cl)c3)CN(c3ccccc3)C(=O)CO2)CC1	54.6 µM (active)	inactive		43.4 µM (active)			54.6 µM (active)	inactive	inactive			
C=Cc1ccc(S(=O)(=O)O)cc1	inactive	20 µM (active)		inactive		inactive	inactive		inactive			
Cc1cc(=O)c2c(O)c3c(O)cc(=O)c4c3c3c(cc(O)c1c23)C(C)(C)C=4O	1.46 µM (active)	inactive	2.59 µM (active)							-14.4% [at 19 µM]	13.3% [at 19 µM]	
CC(C)C(O)(c1ccc(OC(F)(F)F)cc1)c1cncnc1 (stereo not given)	inactive		inactive	inactive			inactive	inactive	48.4 µM (active)			inactive
Nc1cccc2c1CN(C1CCC(=O)NC1=O)C2=O (stereo not given)	inactive		inactive	inactive			inactive	inactive	inactive			inactive
CCCCCCC(C)(C)C(=O)O	inactive		inactive	inactive		inactive	inactive	inactive	inactive			inactive
CCCCC(CC)COP(=O)(O)O (stereo not given)	inactive		inactive	inactive			inactive	inactive	inactive			inactive
CC(=O)Nc1cc(S(=O)(=O)O)cc2cc(S(=O)(=O)O)c(N=Nc3ccccc3)c(O)c12	24.3 µM (active)		inactive	27.3 µM (active)		inactive	27.3 µM (active)	inactive				30.6 µM (active)
CCC1CO1 (stereo not given)	inactive			inactive			inactive		inactive			inactive
CC[N+](CC)(CCNC(=O)C(=O)NCC[N+](CC)(CC)Cc1ccccc1Cl)Cc1ccccc1Cl	inactive			inactive	inactive	inactive	inactive					inactive
CN1C(=O)N(c2ccccc2Br)Cc2cnc(Nc3ccc4c(c3)OCC(CO)O4)nc21 (stereo not given)	27.3 µM (active)			21.7 µM (active)		inactive						30.6 µM (active)
COc1cc(Nc2c(C#N)cnc3cc(OCCCN4CCN(C)CC4)c(OC)cc23)c(Cl)cc1Cl	9.44 µM (active)			inactive								inactive
C=C/C(C)=C/C/C=C(\C)CCC=C(C)C	inactive		inactive	inactive	inactive	inactive	inactive	inactive	inactive			inactive
CC(C)C=O	inactive		inactive	inactive	inactive	inactive	inactive	inactive	inactive			inactive
C=C1CCC2CC1C2(C)C (stereo not given)	inactive			inactive			inactive		inactive			inactive
NCCNCCO	inactive		inactive	inactive		inactive	inactive	inactive	inactive			

Reference: PubChem BioAssay (Tox21)
